For eight compounds, growth results are on record in PubChem BioAssay (NCI).

This is part of a sample that, as a whole, favours compounds with a hit. Of some 83,000 tested, about 20% had one in any assay.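 Step 1: grow cells in 96-well plates. Step 2: add test compound at a single concentration. Step 3: incubate 48 h. Step 4: record percent growth.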 Unmarked numbers belong to inactive results. The source made the active and inactive calls. How the source made its calls: active means growth percent below 10; inactive means the rest.

Among the test systems are NCI-H23 lung; NCI-H226 lung; NCI-H322M lung; HOP-62 NSCLC; NCI-H460 lung; HOP-92 NSCLC; NCI-H522 lung; A549/ATCC NSCLC; 786-0 renal; COLO 205 colon; DU-145 prostate; K-562 leukemia; MALME-3M melanoma; MDA-MB-231 breast; RXF 393 renal; SF-268 CNS; SF-295 CNS; SF-539 CNS; UACC-257 melanoma.
What all share (test): NCI-60 one-dose screen, 48 h (100 = growth as untreated, 0 = no growth, -100 = all killed)
What all share (settings): 10 µM unless noted

As to `CN(C)S(=O)(=O)n1cnc([C@@H]2[C@@H]3C(=O)OC[C@@H]3C[C@]23N=CN(Cc2ccccc2)C3=O)c1`, the growth was 128% with NCI-H23 lung; 110% with NCI-H226 lung; 110% with NCI-H322M lung; 95.9% with HOP-62 NSCLC; 113% in the experiment on NCI-H460 lung; 110% in the experiment on HOP-92 NSCLC. Besides, the growth in the experiment on NCI-H522 lung was 102%; in the experiment with A549/ATCC NSCLC, 123%; with 786-0 renal, 102%; in the experiment with COLO 205 colon it was 118%; with DU-145 prostate, 111%; with K-562 leukemia, 116%. The growth is 110% in the experiment on MALME-3M melanoma; 112% in the experiment with MDA-MB-231 breast; 126% in the experiment with RXF 393 renal; 95.6% with SF-268 CNS; 105% in the experiment on SF-295 CNS; 98.5% in the experiment with SF-539 CNS. In the experiment with UACC-257 melanoma, the growth is 116%.

For `O=C(Nc1ccc(N2CCCCC2)c(Cl)c1)c1ccc(Br)o1`, the growth with NCI-H23 lung is 81.3%; with NCI-H226 lung, 82.1%; with NCI-H322M lung, 115%; in the experiment with HOP-62 NSCLC, 109%; in the experiment on NCI-H460 lung, 69.4%; in the experiment with HOP-92 NSCLC, 105%. Also, the growth in the experiment on NCI-H522 lung is 87.2%; with A549/ATCC NSCLC, 82.5%; with 786-0 renal, 97.6%; in the experiment with COLO 205 colon it was 103%; in the experiment on DU-145 prostate, 68%; with K-562 leukemia it was 68.1%. Further, the growth in the experiment with MALME-3M melanoma was -66.9% (active); with MDA-MB-231 breast, 69.2%; in the experiment with RXF 393 renal, 108%; in the experiment on SF-268 CNS it was 76%; with SF-295 CNS, 105%; in the experiment on SF-539 CNS, 118%. Besides, in the experiment with UACC-257 melanoma, the growth is 67.5%.

As to `COc1ccc(NC(=O)C(=O)c2c[nH]c3ccc(F)cc23)cc1`, the growth in the experiment with NCI-H23 lung was 97.8%; in the experiment with NCI-H226 lung, 101%; with NCI-H322M lung, 73%; in the experiment on HOP-62 NSCLC, 103%; in the experiment on NCI-H460 lung, 90.7%; in the experiment with HOP-92 NSCLC, 99.2%. Also, the growth in the experiment with NCI-H522 lung is 85.1%; in the experiment on A549/ATCC NSCLC it was 78.7%; in the experiment on 786-0 renal, 56.1%; in the experiment on COLO 205 colon, 104%; in the experiment on DU-145 prostate, 88.9%; with K-562 leukemia, 90.6%. Also, the growth in the experiment on MALME-3M melanoma was 115%; in the experiment on MDA-MB-231 breast, 95.5%; in the experiment on RXF 393 renal, 103%; in the experiment on SF-268 CNS, 94.7%; in the experiment with SF-295 CNS, 102%; in the experiment with SF-539 CNS it was 108%. In addition, the growth with UACC-257 melanoma is 101%.

`O=C1CC(c2ccc3c(c2)OCO3)Nc2cc3c(cc21)OCO3` (configuration not stated): the growth was 44.5% with NCI-H23 lung; 64.5% in the experiment with NCI-H226 lung; 57.5% in the experiment with NCI-H322M lung; 29.7% in the experiment on HOP-62 NSCLC; 5.95% (active) in the experiment with NCI-H460 lung; 29.2% with HOP-92 NSCLC. The growth with NCI-H522 lung is -9.02% (active); in the experiment with A549/ATCC NSCLC, 10.1%; with 786-0 renal it was 30.8%; in the experiment with COLO 205 colon, -27.1% (active); in the experiment with DU-145 prostate, 15.3%; in the experiment with K-562 leukemia, 10.2%. Moreover, the growth with MALME-3M melanoma is 75.2%; in the experiment on MDA-MB-231 breast, 24.7%; in the experiment with RXF 393 renal, -11.2% (active); in the experiment on SF-268 CNS, 44%; in the experiment on SF-295 CNS, 7.59% (active); in the experiment with SF-539 CNS, 6.5% (active). The growth with UACC-257 melanoma was 39.6%.

On to `COc1cc2c(O)n(CCCn3ccnc3)c3c4cnc5cccc(c(=O)c3c2cc1OC)c54`, for which the growth in the experiment with NCI-H23 lung is 38.8%; with NCI-H226 lung, 41.8%; with NCI-H322M lung it was 77.9%; in the experiment on HOP-62 NSCLC, 13.1%; with NCI-H460 lung it was 6.78% (active); in the experiment with HOP-92 NSCLC, 28%. In addition, the growth is 18.7% with NCI-H522 lung; 35.6% in the experiment on A549/ATCC NSCLC; 7.01% (active) with 786-0 renal; 33.1% in the experiment with COLO 205 colon; 19.2% in the experiment with DU-145 prostate; 11.6% in the experiment on K-562 leukemia. Besides, the growth was 67.1% in the experiment with MALME-3M melanoma; 51.2% with MDA-MB-231 breast; 39.5% with RXF 393 renal; 36.4% with SF-268 CNS; 21.4% in the experiment with SF-295 CNS; 22.1% in the experiment with SF-539 CNS. In the experiment with UACC-257 melanoma, the growth is 45.2%.

`COC1(CC[C@@H](C)COC2OC(CO)C(O)C(O)C2O)O[C@H]2C[C@H]3[C@@H]4CC=C5C[C@@H](OC6OC(CO)C(OC7OC(C)C(O)C(O)C7O)C(O)C6OC6OC(C)C(O)C(O)C6O)CC[C@]5(C)[C@H]4CC[C@]3(C)[C@H]2[C@@H]1C` (some centres not stated): the growth is -63% (active) in the experiment with NCI-H23 lung; -57.2% (active) with NCI-H226 lung; -85.2% (active) in the experiment with NCI-H322M lung; -83% (active) in the experiment on HOP-62 NSCLC; -90.2% (active) in the experiment on NCI-H460 lung; -62% (active) with HOP-92 NSCLC. For the same compound, the growth with NCI-H522 lung is -60.9% (active); in the experiment with A549/ATCC NSCLC, -64.7% (active); with 786-0 renal it was -94.3% (active); with COLO 205 colon, -12.2% (active); with DU-145 prostate, -96.2% (active); in the experiment on K-562 leukemia it was -22.9% (active). The growth in the experiment on MALME-3M melanoma was -87.3% (active); in the experiment on MDA-MB-231 breast, -70% (active); in the experiment with RXF 393 renal, -78.1% (active); in the experiment on SF-268 CNS, -90.7% (active); in the experiment on SF-295 CNS it was -81.9% (active); in the experiment on SF-539 CNS it was -99% (active). Also, in the experiment on UACC-257 melanoma, the growth is -47.4% (active).

Consider `NS(=O)(=O)c1cn(-c2ncnc3nc[nH]c23)ccc1=O`, for which the growth with NCI-H23 lung was 94.2%; in the experiment on NCI-H226 lung it was 78%; with NCI-H322M lung, 94.5%; in the experiment with HOP-62 NSCLC it was 94.9%; in the experiment on NCI-H460 lung, 112%; with HOP-92 NSCLC, 82.7%. In addition, the growth with NCI-H522 lung is 51.2%; in the experiment with A549/ATCC NSCLC it was 36%; in the experiment on 786-0 renal it was 96.9%; in the experiment with COLO 205 colon, 100%; with DU-145 prostate it was 103%; with K-562 leukemia, 84.6%. Moreover, the growth with MALME-3M melanoma was 82.9%; in the experiment with MDA-MB-231 breast it was 89.3%; in the experiment on RXF 393 renal, 130%; in the experiment with SF-268 CNS, 93.3%; in the experiment on SF-295 CNS it was 49.3%; in the experiment on SF-539 CNS, 105%. Besides, the growth in the experiment with UACC-257 melanoma is 138%.

For `O=C(O)c1ccc(CO)o1`, the growth in the experiment on NCI-H23 lung is 110%; with NCI-H226 lung it was 106%; with NCI-H322M lung, 105%; in the experiment with HOP-62 NSCLC it was 113%; in the experiment with NCI-H460 lung it was 101%; with HOP-92 NSCLC, 91.5%. In addition, the growth with NCI-H522 lung was 86.4%; with A549/ATCC NSCLC, 93.6%; in the experiment on 786-0 renal, 77.8%; in the experiment with COLO 205 colon, 115%; with DU-145 prostate, 113%; in the experiment on K-562 leukemia it was 109%. The growth in the experiment on MALME-3M melanoma is 113%; in the experiment with MDA-MB-231 breast, 112%; with RXF 393 renal, 104%; in the experiment on SF-268 CNS it was 109%; in the experiment with SF-295 CNS, 102%; with SF-539 CNS it was 99.6%. Also, in the experiment on UACC-257 melanoma, the growth is 85.5%.
